ALDH1A1 inh = qHTS Assay for Inhibitors of Aldehyde Dehydrogenase 1 (ALDH1A1); Purified ALDH1A1, NADH fluorescence, propionaldehyde substrate; Aldehyde dehydrogenase 1A1 (Homo sapiens), P00352; Potency, µM (titrated, usually from 75.3 µM), most hits filed as inhibitors; 7.3% of 220,000 active
Target sequence (P00352 whole entry, looked up): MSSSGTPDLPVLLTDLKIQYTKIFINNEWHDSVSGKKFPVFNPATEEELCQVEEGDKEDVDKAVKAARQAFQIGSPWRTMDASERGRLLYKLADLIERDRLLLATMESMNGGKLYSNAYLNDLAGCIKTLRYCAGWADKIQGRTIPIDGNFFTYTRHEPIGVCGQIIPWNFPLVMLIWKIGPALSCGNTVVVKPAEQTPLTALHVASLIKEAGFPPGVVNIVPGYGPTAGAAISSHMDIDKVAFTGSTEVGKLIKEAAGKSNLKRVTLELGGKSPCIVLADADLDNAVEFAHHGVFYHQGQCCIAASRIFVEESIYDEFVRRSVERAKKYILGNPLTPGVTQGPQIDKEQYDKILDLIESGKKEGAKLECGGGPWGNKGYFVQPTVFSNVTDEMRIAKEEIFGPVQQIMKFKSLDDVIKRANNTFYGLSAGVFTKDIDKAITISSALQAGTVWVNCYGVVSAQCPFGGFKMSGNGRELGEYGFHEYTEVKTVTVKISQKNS
HPGD block = qHTS Assay for Inhibitors of HPGD (15-Hydroxyprostaglandin Dehydrogenase); purified HPGD, NADH fluorescence kinetic, PGE2 substrate; Potency, µM, usual class: inhibitors; 15-hydroxyprostaglandin dehydrogenase [NAD(+)] (Homo sapiens), P15428; 4.3% of 150,000 active
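20 nM HPGD preincubated 15 min at room temperature with compound in 50 mM Tris-HCl pH 8, 0.01% Tween 20. Started with 1 mM NAD+ and 30 uM prostaglandin E2; NADH fluorescence (360/450 nm) read 5 times over 30-s intervals, last minus first.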
PNC inhibitor = High Content Assay for Compounds that inhibit the Assembly of the Perinucleolar Compartment; activity change (PNC), negative = inhibition, % at 10 µM; AID 2417, 2010; PC3M PTB-GFP, PNC prevalence imaging, 16 h; active compounds read low; 3.1% of 140,000 active;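 active means readout at or below -70, meaning at least 70% loss of cells showing the perinucleolar compartment, a nuclear body marking cancer cells; inconclusive means readout between -30 and a set limit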
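Compounds are pinned in duplicate onto adhered PC3M cells stably expressing GFP-tagged PTB and incubated 16 h at 37 C. Cells are then fixed, nuclei stained with Hoechst, and PNC-positive cells counted.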
Large screens that a line does not name were inactive; ! = not confirmed by another sample. Only some compounds are listed: those with a hit (about 11% of all), similar ones and a draw of the others. Unless noted, the call rests on the fitted dose curve; in most records, active means well fitted inhibition curve with a large enough effect (not every such curve was filed as active); inconclusive means small, poorly fitted or top-dose-only effect, or another doubt; inactive means no such curve, though single readings can be large or run the other way.

CN1CCN(c2ccc([N+](=O)[O-])cc2C(=O)N2CCCCC2)CC1	none
N#CC1=C2SCN(Cc3ccco3)CN2C(=O)CC1c1ccccc1F (stereo unspecified)	ALDH1A1 inh 10µM, HPGD block 18µM
CC(C)NC(=O)c1cc2ccccc2o1	none
CC(c1ccco1)N(C(=O)c1ccccc1NS(=O)(=O)c1cccc([N+](=O)[O-])c1)c1ccccn1 (stereo unspecified)	ALDH1A1 inh inconclusive, PNC inhibitor -102
COc1cc(NC(=O)CN2C(=O)CN(C)C2=O)c(C)cc1[N+](=O)[O-]	none (no result: HPGD block, PNC inhibitor)
COc1ccc(-n2cc(-c3ccc(OC(F)F)cc3)[n+]3c2CCCCC3)cc1	none (no result: HPGD block, PNC inhibitor)
NNC(=O)CNC(=O)c1cccc(Br)c1	none
Cc1cc(NC(=O)c2ccccc2Oc2ccccc2)no1	none
CCOC(=O)CC1=CC(C)(CC(=O)OCC)C(C#N)(C#N)C(N)=C1C#N (stereo unspecified)	ALDH1A1 inh inconclusive, PNC inhibitor inconclusive
CCOc1ccc(C(=S)NC2CCCCC2)cc1	ALDH1A1 inh 8.9µM, HPGD block 14µM
C/C(=C\C(=O)c1cccnc1)Nc1ccc(O)cc1	ALDH1A1 inh inconclusive, HPGD block 16µM
CCOC(=O)c1sc(-c2ccccc2)cc1NC(=O)Nc1ccc([N+](=O)[O-])cc1	none
CN1/C(=C\C(=S)NC(=O)c2cccc(Br)c2)C(C)(C)c2ccccc21	ALDH1A1 inh 1µM (no result: HPGD block)
COc1ccc(NC(=S)N2CCC(N(C)CCN3CCOCC3)CC2)cc1Cl	none
COc1ccccc1N1CCN(C(CNS(=O)(=O)c2cc(F)ccc2F)c2cccnc2)CC1 (stereo unspecified)	ALDH1A1 inh 20µM
CCOc1ccc(/C=C(\C#N)C(=O)NCC2CCCO2)cc1OCC (stereo unspecified)	ALDH1A1 inh 28µM
CCOc1ccc(CNC(=O)C(CC)n2nc(C)n3c(cc4occc43)c2=O)cc1OC (stereo unspecified)	PNC inhibitor -89.4
Cc1cccc(C)c1NC(=S)N(CCCN1CCN(C)CC1)Cc1cccs1	none (no result: HPGD block, PNC inhibitor)
CCCCC/C=C\C/C=C\C/C=C\C/C=C\CCCC(=O)C(F)(F)F	ALDH1A1 inh 20µM (no result: PNC inhibitor)
Cc1ccc(NC(=O)C2CC(=O)N/C(=N/N=C/c3ccco3)S2)cc1C (stereo unspecified)	none
CCOC(=O)c1ccc(NC(=O)CN2CCN(c3ccccc3)CC2)cc1	ALDH1A1 inh inconclusive
CC(=O)Nc1ccc(C2NC(C(=O)O)CCC2C)cc1 (stereo unspecified)	none (no result: HPGD block, PNC inhibitor)
Cc1ccc(-c2nn(C)c(=O)c3ccccc23)cc1CNC(=O)c1ccco1	HPGD block 3.5µM
Cc1ccccc1-c1cc(N2CCNCC2)ncn1	none (no result: HPGD block, PNC inhibitor)
COc1cc(/C=C(\NC(=O)c2ccccc2)C(=O)Nc2cccc(O)c2)c([N+](=O)[O-])cc1OC	none
CCOC(=O)c1ccc(Nc2cc(C)nc(C)c2C(=O)OCC)cc1	PNC inhibitor inconclusive
Cc1ccc(S(=O)(=O)N(CC(=O)NCCSCc2ccco2)c2ccc(F)cc2)cc1	ALDH1A1 inh 28µM (no result: HPGD block, PNC inhibitor)
CCCCCCCCCCCCCCC/C=C/[C@@H](O)[C@H](NC(=O)CCCCCCCCCCCCC)OC (tested in a mixture with another compound)	ALDH1A1 inh inconclusive (no result: PNC inhibitor)
N#C/C(=C\c1ccccc1)c1nc2ncccc2[nH]1	none
O=C(NCC1CCCO1)C1CC(=O)N(C2CCCC2)C1 (stereo unspecified)	none
COc1ccc(C(=O)NC(=S)N2CCN(c3ccc([N+](=O)[O-])cc3)CC2)cc1	none
COCCCn1nnnc1SCC(=O)Nc1ccc2c(c1)OCCO2	ALDH1A1 inh 13µM (no result: HPGD block, PNC inhibitor)
N=C1CCCN1CC(=O)c1cccs1	none (no result: HPGD block, PNC inhibitor)
Brc1cccc(OCCN2CCCCC2)c1	none
CCCCNC(=S)NCCN1CCCCC1	ALDH1A1 inh inconclusive
Cn1cnnc1SCC(=O)Nc1ncc(C(F)(F)F)cc1Cl	none (no result: HPGD block, PNC inhibitor)
CCc1c(C)sc(NC(=O)Cn2nc(C)c([N+](=O)[O-])c2C)c1C(N)=O	ALDH1A1 inh 7.08µM (no result: HPGD block, PNC inhibitor)
CCOC(=O)c1[nH]c2ccc(Br)cc2c1NC(=O)CCN1CCC(C)CC1	ALDH1A1 inh 11µM
COc1ccc2c(c1)c(CC(=O)OCC(=O)O)c(C)n2C(=O)c1ccc(Cl)cc1	none (no result: PNC inhibitor)
CCOC(=O)C(NC(=O)c1cccnc1)(Nc1cccc(C)n1)C(F)(F)F (stereo unspecified)	none
O=C(Cc1ccccc1)NCC(=O)N1CCCCCC1	none
CC(C)c1nnc(NC(=O)C2CCN(c3cnccn3)CC2)s1	ALDH1A1 inh 32µM
COc1ccc(OCC(=O)Nc2ccc(C)cc2)cc1	HPGD block 16µM, PNC inhibitor inconclusive
O=C(/C=C/c1ccco1)NC(=S)Nc1ccccc1N1CCCC1	none (no result: HPGD block, PNC inhibitor)
Cc1ccccc1Nc1nc(N)nc(CN(C)Cc2ccccc2Cl)n1	none
CC1CCN(CC(=O)Nc2ccc(Cl)cc2[N+](=O)[O-])CC1	none (no result: HPGD block, PNC inhibitor)
CCOc1ccccc1Nc1nnc(SCC(=O)NC(=O)c2cccn2C)s1	ALDH1A1 inh inconclusive
CC(C)[C@@H](C(=O)N1CCN(C(=O)OC(C)(C)C)CC1)n1cc(CCO)nn1	none (no result: HPGD block, PNC inhibitor)
Cc1cc(Cl)ccc1N(CC(=O)NCc1ccc2c(c1)OCO2)S(C)(=O)=O	none (no result: HPGD block, PNC inhibitor)
Cn1nc(Oc2nc(N3CCOCC3)nc(N3CCOCC3)n2)ccc1=O	none
CC(C)Cc1nc2oc3c(NCC4CCCO4)ncnc3c2c2c1CCC2 (stereo unspecified)	ALDH1A1 inh inconclusive, PNC inhibitor -100
CC(=O)c1c(C)nc(-c2ccc(Cl)cc2)nc1N	ALDH1A1 inh 22µM (no result: HPGD block, PNC inhibitor)
CCOC(=O)N1CCC(NC(=O)C2CCCN(S(=O)(=O)c3ccc4c(c3)oc(=O)n4C)C2)CC1 (stereo unspecified)	PNC inhibitor -90
O=S(=O)(c1ccc(Cl)cc1)N1CCCC(C(F)(F)F)C1 (stereo unspecified)	none (no result: HPGD block, PNC inhibitor)
O=C(CCc1ccccc1)c1ccc2c(c1)OCCCO2	ALDH1A1 inh inconclusive, HPGD block inconclusive
O=C1N/C(=C/c2cccs2)C(=O)N1Cc1ccc(Br)cc1	none (no result: HPGD block, PNC inhibitor)
CCN1CCN(CCCOc2ccccc2-c2ccccc2)CC1	ALDH1A1 inh 11.2µM (no result: HPGD block, PNC inhibitor)
COc1cc(C(=O)Nc2ccccc2C2COC(=O)C2=N)cc(OC)c1OC (stereo unspecified)	none
CCn1c(=O)cc(SCC(=O)Nc2ccc(C)cn2)c2ccccc21	none (no result: HPGD block, PNC inhibitor)
CO[C@@H]1/C=C\O[C@]2(C)Oc3c(C)c(O)c4c(O)c(c(CN5CCN(C)CC5)c(O)c4c3C2=O)NC(=O)/C(C)=C\C=C[C@@H](C)[C@@H](O)[C@H](C)[C@@H](O)C(C)[C@H](OC(C)=O)[C@@H]1C (stereo partly specified)	none (no result: PNC inhibitor)
Cc1nnc(SCC(=O)Nc2ccc(Cl)cn2)s1	PNC inhibitor -119
O=C(c1ccc(Cl)cc1)c1cnc2ccccn12	none

Bioassay records (PubChem)
